# Assay results as given in PubChem BioAssay.
# Active and inactive are the calls of the source. How the calls were made is not given here.
# Molecular target: Pantothenate synthetase (Mycobacterium tuberculosis (strain ATCC 25618 / H37Rv)) (UniProt P9WIL5)
# Test: Coupled enzyme confirmation of inhibitors against recombinant Mtb PanC (AID 375);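 further: 0% = full reaction with vehicle and 100% = no enzyme background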
# Details: coupled enzyme assay; at 10 µM, active compounds read high
# Pantothenate synthetase (Mycobacterium tuberculosis (strain ATCC 25618 / H37Rv)), sequence (P9WIL5 whole entry, looked up): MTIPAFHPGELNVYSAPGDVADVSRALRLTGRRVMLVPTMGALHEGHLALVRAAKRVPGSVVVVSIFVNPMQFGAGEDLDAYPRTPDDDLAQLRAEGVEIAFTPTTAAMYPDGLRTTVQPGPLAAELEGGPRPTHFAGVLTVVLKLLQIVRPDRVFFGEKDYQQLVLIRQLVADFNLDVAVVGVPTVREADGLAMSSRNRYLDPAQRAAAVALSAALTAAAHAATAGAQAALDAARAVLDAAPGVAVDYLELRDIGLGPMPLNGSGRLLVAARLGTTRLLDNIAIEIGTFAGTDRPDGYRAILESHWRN
row,SMILES,inhibition
1,CC(=O)C(Sc1ncnc2c1nnn2-c1ccc(F)cc1)C(=O)N(C)C (stereo not given),0% (inactive)
2,COc1cccc(CN=CC2=C(O)CC(C)(C)CC2=O)c1OC,0% (inactive)
3,COCCn1c(=NC(=O)CSC(C)=O)sc2cc(F)ccc21,12% (inactive)
4,CS(=O)(=O)N1CCCC(C(=O)NCCCN2CCC(Cc3ccccc3)CC2)C1 (stereo not given),0% (inactive)
5,O=C(O)c1cccn2c(=O)c3ccccc3nc12,0% (inactive)
6,Cc1ccc(CNC(=O)CCCn2c(=O)c3ccccc3n(CC(=O)NCc3ccco3)c2=O)cc1,0% (inactive)
7,CCc1c(C(=O)Nc2ncn(Cc3cccc(C)c3)n2)csc1C,4% (inactive)
8,O=C(CCCCCn1c(=O)[nH]c2ccsc2c1=O)N1CCCCC1,5% (inactive)
9,C(=N\n1cnnc1)/c1cccnc1,0% (inactive)
10,COc1cc2cc(C(c3nnnn3C3CCCC3)N3CCCCCC3)c(=O)[nH]c2cc1OC (stereo not given),5% (inactive)
11,Cc1ccc(C)c(NS(=O)(=O)c2ccc(NC(=O)c3ccco3)cc2)c1,0% (inactive)
12,Cc1c(C(=O)N2CCCC2)sc(NC(=O)c2cccs2)c1C#N,0% (inactive)
13,CCOc1ccccc1-n1c(SCC(=O)NC2CCCC2)nnc1-c1ccoc1C,1% (inactive)
14,C=C(Cl)COC(=O)[C@H]1C2C=CC(C2)C1C(=O)O (stereo not given in full),2% (inactive)
15,O=C(O)CN1C(=O)C2(OCCCO2)c2ccccc21,0% (inactive)
16,CCOc1ccc(S(=O)(=O)N2CCN(C(=O)c3cccn3C)CC2)cc1,0% (inactive)
17,C=CCn1c(SCC#N)nc2c(c1=O)C(C)(C)Cc1ccccc1-2,0% (inactive)
18,CCC(=O)N1CCc2cc(Br)cc(S(=O)(=O)C3(C(=O)OC)CC3)c21,0% (inactive)
19,COc1cccc(NS(=O)(=O)c2cc(C)sc2C)c1,0% (inactive)
20,CCC(=O)N1CCN(CCN=CC2=C(O)CC(C)(C)CC2=O)CC1,0% (inactive)

row,SMILES,inhibition
1,O=C(CSc1nnc(-c2ccccc2Br)o1)Nc1cccc2ccccc12,2% (inactive)
2,CC1(C)CC(=O)c2cc(OCC(=O)N3CCN(c4ccccc4F)CC3)ccc2O1,6% (inactive)
3,CCN(CC)C(=O)C1CCCN(c2ncnc3c2cnn3-c2ccc(Cl)cc2)C1 (stereo not given),4% (inactive)
4,CCc1[nH]nc2c1C(c1cccc(OC(=O)N3CCOCC3)c1)C(C#N)=C(N)O2 (stereo not given),1% (inactive)
5,O=C(c1cccc(F)c1)N1CCc2ccccc21,0% (inactive)
6,O=C(CSc1nc(N2CCCCC2)nc(N2CCCCC2)n1)Nc1nccs1,0% (inactive)
7,O=C(c1sc2ccccc2c1Cl)N(Cc1cccs1)C1CCS(=O)(=O)C1 (stereo not given),0% (inactive)
8,CCOC(=O)c1ccc(-n2c(=O)[nH]c3ccccc3c2=O)cc1,2% (inactive)
9,c1ccc(SCc2nc3ccccc3[nH]2)nc1,4% (inactive)
10,Cc1cc(NC(=O)CSc2nnc(C3CC3)n2C)no1,0% (inactive)
11,O=C(CN1C(=O)CC(c2ccco2)Sc2ccccc21)Nc1ccccc1F (stereo not given),0% (inactive)
12,CN(CCNC(=O)c1ccc(N2CCCC2=O)cc1)CCc1ccccc1,0% (inactive)
13,O=C(Cn1nnc2ccccc2c1=O)NC1CCCc2ccccc21 (stereo not given),5% (inactive)
14,CN(C)CCOC(C)(c1ccccc1)c1ccccn1 (stereo not given),0% (inactive)
15,NC(N)=NS(=O)(=O)c1ccc(N)cc1,0% (inactive)
16,O=C(NC1CCCC1)C(NS(=O)(=O)c1cccc2nsnc12)c1ccccc1 (stereo not given),7% (inactive)
17,COc1cccc(/C=N/n2cnnc2)c1OCc1ccccc1,0% (inactive)
18,O=C(O)CSc1ncn[nH]1,0% (inactive)
19,CCNC(=O)CC1C(=O)N(c2ccccc2)C(=O)N1CCC(C)C (stereo not given),0% (inactive)
20,O=C(NCC(F)(F)F)N1CCOCC1,0% (inactive)
